# “And” between values parts separate entries of the source, which are not always exact repeats. Identical values can stand only once. Unmarked numbers belong to inactive results. The source made the active and inactive calls. Calls follow the shape of the full dose curve.
# Target: Estrogen receptor (Homo sapiens) (UniProt P03372)
# Assay: qHTS assay to identify small molecule agonists of the estrogen receptor alpha (ER-alpha) signaling pathway in the presence of an antagonist (AID 1259383); also: nearly all actives have a fitted effect of over 15% in size; as to activation: top concentration of the series differs between compounds
# Conditions: VM7Luc4E2 cells, ERE-luciferase, +ICI-182,780, 22 h; series mostly up to 92.4 µM; activation: at the top concentration
# Description: National Center for Advancing Translational Sciences [NCATS] NIH Chemical Genomics Center [NCGC] U.S. Environmental Protection Agency [EPA] National Institutes of Environmental Health Sciences [NIEHS] National Toxicology Program [NTP] Assay overview: Estrogen receptor (ER), a member of nuclear hormone receptor plays an important role in development, metabolic homeostasis and reproduction. Two subtypes of ER, ER-alpha and ER-beta, have similar expression patterns with some uniqueness in both types. Endocrine disrupting chemicals (EDCs) and their interactions with steroid hormone receptors like ER causes disruption of normal endocrine function. Therefore, it is important to understand the effect of environmental chemicals in ER signaling pathway. For identifying ER agonists, VM7Luc4E2 cell line has been used in the current assay. VM7Luc4E2 cell line (provided by Denison MS, University of California) endogenously expresses full-length ER-alpha and is stably transfected with a plasmid containing four estrogen responsive elements (ERE) upstream of a luciferase reporter gene. This current screening for measuring luciferase reporter gene activity using VM7Luc4E2 cells against Tox21 10K library collection is a confirmation study on agonist mode screening in presence of ER-antagonist (ICI-182,780) at 10.0nM final concentration.
# Assay Protocol Summary: VM7Luc4E2 cells were cultured in phenol red free assay medium containing 10% charcoal stripped FBS for 5 days prior to the assay. The cells were dispensed at 4,000 cells in 4uL of assay medium per well into white wall/solid-bottom 1536-well plates (Corning Life Sciences, Corning, NY) using a Multidrop Combi (Thermo Fisher Scientific Inc., Waltham, MA) dispenser. After the assay plates were incubated at 37C and 5% CO2 for 24hr, 1uL of 10.0nM (final concentration) ICI-182,780 or assay buffer was added using two separate tips of Flying Reagent Dispenser (FRD, Aurora Discovery, San Diego, CA). Then 23nL of compounds dissolved in DMSO at 15 concentrations and positive controls or DMSO only was transferred to the assay plates by a Pintool station (Wako, San Diego, CA). The assay plates were incubated at 37C and 5% CO2 for 22hr. For luciferase read, 4uL/well ONE-Glo reagent (Promega Corporation, Madison, WI) was added to each well using FRD and after 30min incubation at room temperature, luminescence signal was measured on ViewLux plate reader (PerkinElmer, Shelton, CT).
# % is scaled to controls: 0 for no effect and ±100 for the full control effect; potency is read from the fitted curve at half-maximal effect.
# Estrogen receptor (Homo sapiens), sequence (P03372 whole entry, looked up): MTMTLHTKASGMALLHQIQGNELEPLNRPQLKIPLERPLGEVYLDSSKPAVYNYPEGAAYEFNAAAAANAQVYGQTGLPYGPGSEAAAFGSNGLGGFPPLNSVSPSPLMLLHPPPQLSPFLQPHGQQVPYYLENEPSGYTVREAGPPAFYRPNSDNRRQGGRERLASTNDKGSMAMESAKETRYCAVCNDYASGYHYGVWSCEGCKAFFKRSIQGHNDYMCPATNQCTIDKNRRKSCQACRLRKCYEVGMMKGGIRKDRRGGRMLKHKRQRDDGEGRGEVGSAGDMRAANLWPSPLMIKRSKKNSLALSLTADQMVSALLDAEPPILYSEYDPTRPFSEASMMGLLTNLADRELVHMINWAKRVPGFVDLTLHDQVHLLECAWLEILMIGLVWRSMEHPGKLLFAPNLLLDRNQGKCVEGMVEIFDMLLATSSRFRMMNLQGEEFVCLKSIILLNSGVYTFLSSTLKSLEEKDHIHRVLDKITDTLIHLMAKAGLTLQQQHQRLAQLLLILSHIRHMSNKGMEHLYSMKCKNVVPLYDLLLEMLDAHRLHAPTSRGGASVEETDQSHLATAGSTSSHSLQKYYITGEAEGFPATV
Compound,activation,Potency
C=C(C)C(=O)[O][Sn]([CH2]CCC)([CH2]CCC)[CH2]CCC,-16.2%,
COC(=O)N(OC)c1ccccc1COc1ccn(-c2ccc(Cl)cc2)n1,-15.6%,
[O]=[Cr][O][Cr]=[O],0.287%,
COP(=S)(OC)Oc1nc(Cl)c(Cl)cc1Cl,0.354%,
OCC(Br)CBr (stereo not given),-0.104%,
CN1C2CCC(C)(C)C1CC(OC(=O)C(O)(c1cccs1)c1cccs1)C2 (stereo not given),-1.04% [at 42.5 µM],
Oc1cccc(Cl)c1Cl,1.13%,
COP(=S)(NC(C)C)Oc1ccc(C)cc1[N+](=O)[O-] (stereo not given),4.54%,
ClSC(Cl)(Cl)Cl,-1.23%,
COc1cnc(OC)n2nc(NS(=O)(=O)c3c(OCC(F)F)cccc3C(F)(F)F)nc12,0.302%,
CC(C)(C)c1ccc(OP(=O)(Oc2ccccc2)Oc2ccccc2)cc1,0.605%,
CCNc1nc(NC(C)C(C)C)nc(SC)n1 (stereo not given),0.655%,
Brc1cccc(-c2ccccc2)c1,0.526%,
ClCBr,0.0111%,
CO/N=C(/C1=NOCCO1)c1ccccc1Oc1ncnc(Oc2ccccc2Cl)c1F,-15.3%,
Cc1cc2c3c(c1)C(c1ccccc1)=N[C@@H](NC(=O)c1ccncc1)C(=O)N3CC2,-1%,
C=CC(=C)C,1.04%,
CC(O)C(=O)[O][Hg][c]1ccccc1 (stereo not given),-15.6%,
C=CCOC(=O)c1ccccc1N,3.04%,
O=S1(=O)OCC2C(CO1)C1(Cl)C(Cl)=C(Cl)C2(Cl)C1(Cl)Cl (stereo not given),-3.05%,

Compound,activation,Potency
CC(=O)[O][Pb]([c]1ccccc1)([c]1ccccc1)[c]1ccccc1,-17%,
Cc1cnc2c(C(=O)O)c(Cl)ccc2c1,-0.819%,
Cc1ccc2cc3c(ccc4ccccc43)c3c2c1CC3,-0.186% [at 42.5 µM],
CC(C)c1c(CN(C)C(C)Cc2ccccc2)n(C)n(-c2ccccc2)c1=O (stereo not given),-1.91% [at 42.5 µM],
ClC(Cl)C(Cl)(Cl)Cl,-0.14%,
C[C@]12C/C(=C/O)C(=O)C[C@@H]1CC[C@@H]1[C@@H]2CC[C@@]2(C)[C@H]1CC[C@]2(C)O,,8.71 µM (active) and 21.1 µM (active)
Nc1nc(N)nc(Cl)n1,1.42%,
Oc1cc(Cl)cc(Cl)c1,2.16%,
CC(=O)C(Cl)C(=O)N(C)C (stereo not given),0.0307%,
COc1c2c(cc3c1OCO3)CCN(C)C2,-1.67% [at 42.5 µM],
CCCCCCCCCCCCCCn1cc[n+](C)c1,,inactive
C=Cc1cccc(CCl)c1,-0.0921% [at 240 µM],
O=S1OCC2C(CO1)C1(Cl)C(Cl)=C(Cl)C2(Cl)C1(Cl)Cl (stereo not given),,inactive
CCOP(=O)(OCC)Oc1nc(Cl)c(Cl)cc1Cl,0.517%,
COC(=O)C(C)N(C(=O)c1ccco1)c1c(C)cccc1C (stereo not given),-2.63%,
CCN1CCC2(CC1)COc1cc3c(cc12)N(C(=O)c1ccc(-c2ccc(-c4nnc(C)o4)cc2C)cc1)CC3,-0.671%,
CCCCc1ccccc1,-0.132%,
S=C=Nc1ccccc1,11.3%,
CC[C@H](C)[C@H]1O[C@]2(C=C[C@@H]1C)C[C@@H]1C[C@@H](C/C=C(\C)[C@@H](O[C@H]3C[C@H](OC)[C@@H](O[C@H]4C[C@H](OC)[C@@H](NC)[C@H](C)O4)[C@H](C)O3)[C@@H](C)/C=C/C=C3\CO[C@@H]4[C@H](O)C(C)=C[C@@H](C(=O)O1)[C@]34O)O2,-15.5%,
CC1(C)C(C=C(Cl)Cl)C1C(=O)OC(C#N)c1ccc(F)c(Oc2ccccc2)c1 (stereo not given),-1.09%,

# From PubChem BioAssay (Tox21)
